This is one part of the list. A number with no mark means an inactive call. The source made the active and inactive calls.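 Rule for the calls: active = mean inhibition across replicates of at least 20% with every single replicate also at 20% or more; inconclusive = mean inhibition at least 20% but some replicate falls below 20%; inactive = mean inhibition under 20% and not all replicates reach it.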
What follows are compounds tested on PglD UDP-4-amino-sugar N-acetyltransferase (Campylobacter jejuni) (assay: inhibition of C. jejuni PglD N-acetyltransferase – biochemical, DTNB absorbance, single point, cherry-picked samples, confirmation (AID 743156;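 note: initial rate of CoA release by acetyl transfer from AcCoA to the UDP-4-amino sugar; 0% = median of neutral control wells and 100% = median of positive control wells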)). Conditions: Purified C. jejuni PglD, DTNB absorbance 412 nm; at 20 µM; active compounds read high.

SMILES | inhibition
CSc1ccc(S(=O)(=O)NCc2ccc(Cl)cc2)cc1 | 3.66%
CC(=O)Nc1ccc(OC(=O)COc2ccc(Br)cc2)cc1 | 1.84%
Cc1ccc(C2=C/C(=C\c3cccnc3)C(=O)O2)cc1 | 7.97%
Cc1ccc(S(=O)(=O)N2CCC(C(=O)NCC3CCCO3)CC2)cc1 (configuration not stated) | -10.7%
CC(C)CCNC(=O)c1ccc2c(Cl)c3c(nc2c1)CCC3 | 2.89%
CCCOc1ccc(F)cc1-c1cc(C(=O)Nc2ccc(F)cc2)[nH]n1 | 3.61%
CCCCC(=O)Nc1ccc(C(=O)NCCCn2ccnc2)cc1 | -0.586%
C=CC1=C(C(=O)O)N2C(=O)[C@@H](NC(=O)/C(=N/OCC(=O)O)c3csc(N)n3)[C@H]2SC1 | 37.4% (active)
O=S1(=O)CC(NCc2ccccc2)C(Nc2ccc(Cl)cc2)C1 (configuration not stated) | -7.57%
Cc1ccc(NC(=O)CNCc2ccccn2)cc1S(=O)(=O)N(C)C | -5.07%
CC(NC(=O)c1ccc(Cl)cc1)C(=O)N1CCCCC1 (configuration not stated) | 0.85%
C=CCOC(=O)C1=C(C)NC(SCC(=O)OCC)=C(C#N)C1c1ccc(C)cc1 (configuration not stated) | 0.793%
COc1ccc(NC(=O)C2=NNC(=O)CC2)cc1S(=O)(=O)N1CCCCC1 | -3.63%
O=C(NCc1ccncc1)C1CCN(C(=O)c2cccc(Cl)c2)CC1 | 2.21%
CC(C)(C)c1ccc(CN2C(=O)c3ccccc3S2(=O)=O)cc1 | 2.98%
O=C(Nc1ccc(Sc2ccc(Br)cc2)cc1)c1ccco1 | 11.2%
CCOc1ccc(OCc2ccc(C(=O)N(C)c3ccccc3)o2)cc1 | 1.37%

Reference: PubChem BioAssay AID743156 (Broad Institute, 2013)
